Screening results as filed in PubChem.
CYP2C19 act: activators of human cytochrome P450 2C19; P33261; recombinant CYP2C19, luciferin-H EGE luminescence; active compounds read high; 0 = fully inhibited enzyme, 1 = untreated enzyme; activation factor at 5 µM; 96,000 tested, under 10 active; AID 1025;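 active = activation factor of at least 2 at 5 µM in the primary screen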;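 note: 0 = wells with 2.5 mM tranylcypromine and 1 = vehicle-only wells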
CYP2C9 inhib: inhibitors of human CYP2C9; P11712; CYP2C9 Supersomes, luciferin-H conversion, luminescence; inhibition, % at 5 µM; hit rate 20% among 96,000; AID 777;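 active = blocking of liver enzyme CYP2C9 beyond about 50% at 5 µM, limit read from the data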
Target sequence (P11712 whole entry, looked up): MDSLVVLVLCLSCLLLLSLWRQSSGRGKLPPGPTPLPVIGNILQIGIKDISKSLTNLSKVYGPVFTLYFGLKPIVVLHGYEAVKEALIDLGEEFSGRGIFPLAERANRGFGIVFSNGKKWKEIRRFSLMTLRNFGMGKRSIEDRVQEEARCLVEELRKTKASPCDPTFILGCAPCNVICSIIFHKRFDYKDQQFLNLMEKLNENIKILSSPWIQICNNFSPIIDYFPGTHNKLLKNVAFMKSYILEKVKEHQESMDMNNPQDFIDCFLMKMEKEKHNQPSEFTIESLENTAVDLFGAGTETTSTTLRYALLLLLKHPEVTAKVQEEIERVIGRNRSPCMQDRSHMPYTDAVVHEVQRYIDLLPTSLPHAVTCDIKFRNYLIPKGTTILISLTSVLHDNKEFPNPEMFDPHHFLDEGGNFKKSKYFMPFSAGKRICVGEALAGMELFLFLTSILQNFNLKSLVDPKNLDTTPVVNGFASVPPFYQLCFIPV
Cav32 inh: blocks human Cav3.2 T-type calcium channel; O95180; Cav3.2-expressing cells, Fluo-4 calcium fluorescence FDSS; active compounds read low; B-score at 10 µM; hit rate 4% among 100,000; AID 449739;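 active = single-dose well whose peak fluorescence ratio is a statistical outlier from its plate by either plate-standardised score or position-corrected B-score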
CYP2C9 activ: CYP2C9 (human) activation; hit rate 1.4% among 96,000; activation factor at 5 µM; P11712; recombinant CYP2C9, luciferin-H conversion, luminescence; active compounds read high; factor 1 = untreated enzyme, 0 = blocked; AID 1024;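 active = activation factor of 2 or more for CYP2C9 at a 5 µM dose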;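 note: 0 = sulfaphenazole-blocked wells and 1 = vehicle-only wells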
CYP2C19 inh: inhibitors of human CYP2C19 | hit rate 21% among 96,000 | inhibition, % at 5 µM | CYP2C19 Supersomes, luciferin-H EGE luminescence, 30 min;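 active = CYP2C19 inhibition above a set limit at 5 µM in the primary screen, cut at about 50% in these data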;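 note: plate controls were negative control wells for no effect and 2.5 mM tranylcypromine positive control for full effect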
Starred values were filed as active, the others as inactive; · = no result shown. Only some compounds are listed: those with a hit (about 27% of all), similar ones and a draw of the others.

SMILES	CYP2C19 act	CYP2C9 inhib	Cav32 inh	CYP2C9 activ	CYP2C19 inh
Cc1c(Cl)cccc1N(CC(=O)NC1CCCCC1)S(C)(=O)=O	0.7	70*	-0.37	0.3	28
CN(C)C(=O)Cn1nc(-c2ccccc2)c2ccccc2c1=O	0.8	4	-0.074	1	22
C#CCOCCOCCOCCNc1nc(N2CCN(C(=O)[C@H](CCC(=O)O)n3cc(C(N)[C@H](C)CC)nn3)CC2)nc(N2CCN(C(=O)[C@H](CCC(=O)O)n3cc(C(N)[C@H](C)CC)nn3)CC2)n1 (stereo partly specified)	·	·	0.14	·	·
COc1ccc2c(c1)cc(C(=O)O)n2C	1.1	-16	-0.053	1.2	-10
CC(C)c1cc(NC(=O)CSc2nnc(-c3ccccc3F)n2C)on1	0.6	58*	0.32	0.4	40
Cc1ccc(-c2noc(CCC(=O)N3CCCc4ccccc43)n2)cc1	0.2	95*	-1.7	0	85*
CCNC(=O)CN(c1ccc(Cl)cc1)S(=O)(=O)c1ccccc1	0	63*	-0.073	0.4	96*
COc1ccc(NC(=O)c2ccco2)cc1N	0.8	13	-0.61	0.9	15
COC(=O)[C@@H](NC(=O)Nc1ccccc1F)C(C)C	0.8	-4	0.61	1	17
COCCCn1c(SCC(=O)N2CCCCC2C)nnc1-c1ccco1 (stereo unspecified)	0.9	-9	1.4	1.1	10
Nc1nnc(SCC(=O)N2CCN(c3cccc(Cl)c3)CC2)n1-c1ccccc1	·	·	0.88	·	·
c1ccc(Cn2c(Sc3nnnn3-c3ccccc3)nnc2-c2ccccc2)cc1	0.8	28	-1.5	0.7	18
CCN=C1SC(C(=O)NCCc2ccccc2)CC(=O)N1CC (stereo unspecified)	0.4	-29	0.018	1.3	64*
COc1ccc(C(=O)Oc2c(CN3CCOCC3)cc(Cl)c3cccnc23)cc1	0.9	34	-3.3	0.7	12
COc1ccccc1NC(=O)Cc1noc(CSc2cc(C)c3ccccc3n2)n1	0.1	40	-7*	0.6	93*
COc1ccc(C)cc1NC(=O)CSc1nnc(-c2ccccn2)n1Cc1ccco1	0.6	41	-0.47	0.6	45
Cc1ccc(N2CCN(/N=C/c3sccc3C)CC2)cc1	0.5	-179	-0.22	2.8*	50
O=C1N/C(=N/Nc2ccccc2)S/C1=C\c1ccccc1	0.5	67*	·	0.3	53*
O=C(NCC(F)(F)F)N1CCOCC1	1.2	-19	·	1.2	-19
Cc1cc(C(=O)CSc2nnc(-c3ccco3)o2)c(C)n1CC1COc2ccccc2O1 (stereo unspecified)	0	78*	-3.7	0.2	100*
S=C(NCCc1ccccc1)Nc1ccc(Cl)cc1Cl	0.1	46	-5.1*	0.5	86*
O=C(c1ccc(F)cc1)N1C2CCC1CC(O)(c1ccc(F)cc1)C2 (stereo unspecified)	0.9	-4	-0.66	1	13
COC(=O)C1CSc2[nH]c(=O)sc2C1c1ccc(O)c(OC)c1 (stereo unspecified)	1	6	1.5	0.9	2
N=c1nc(N)nc2n1NC(c1ccc(F)cc1)=CS2	0.9	17	0.38	0.8	13
CCn1c(SCC(=O)Nc2ccc(NC(=O)c3ccco3)c(OC)c2)nc2ccccc2c1=O	0.9	-4	0.42	1	8
SMILES	CYP2C19 act	CYP2C9 inhib	Cav32 inh	CYP2C9 activ	CYP2C19 inh
Cn1c(=O)c2c(nc(NCCCO)n2C/C=C/c2ccccc2)n(C)c1=O	0.1	68*	0.39	0.3	90*
COc1ccc(C(=O)CSc2nnc(C3CC3)n2N)cc1	0.6	31	-2.2	0.7	38
Cc1cc(C)nc(SCc2nnc(SCC(=O)Nc3ccc(C)c(C)c3)o2)n1	0.1	74*	-1.9	0.3	88*
Cc1ccc(C(C)n2cc(C(=O)NCc3ccncc3)nn2)cc1 (stereo unspecified)	0.6	89*	0.68	0.1	43
COCCN(C(=O)Cc1cccs1)C(C(=O)NCc1ccc(OC)cc1)c1ccc(C(C)C)cc1 (stereo unspecified)	0.5	69*	-3	0.3	48
Cc1ccc(NC(=O)CSC2=C(C#N)C(c3ccco3)CC(=O)N2)cc1 (stereo unspecified)	0.2	50	-0.39	0.5	81*
CNc1nc(-c2c[nH]c3ccccc23)cs1	0.3	78*	0.3	0.2	73*
Cc1nc(N)sc1-c1nnc(SCC(=O)Nc2nccs2)n1C	0.7	34	-0.095	0.7	27
Cc1noc(C)c1COc1cccc(C(=O)OC(C)C(=O)Nc2ccc3c(c2)OCO3)c1 (stereo unspecified)	0.6	81*	-3.2	0.2	37
Cc1cc(C)c(S(=O)(=O)N2CCN(c3nc4c(c(=O)n(C)c(=O)n4C)n3C)CC2)c(C)c1	0.9	22	·	0.8	9
Cc1ccc2c(SCC(=O)NCc3ccco3)nc(-c3ccc(F)cc3)nc2c1	0.7	89*	0.025	0.1	28
COC(=O)c1cc2ccsc2n1Cc1nc(-c2ccc(OC)cc2)oc1C	0.7	59*	-1.8	0.4	32
COc1ccc(OC)c2c1C(=O)c1ccccc1C2=O	0.9	18	-8.9*	0.8	7
Cc1ccc(-c2nnc3ccc(SCC(=O)Nc4cc(C)on4)nn23)cc1	1.1	50*	0.31	0.5	-7
CCc1ccc2[nH]c(=O)c(CN(Cc3ccc4c(c3)OCO4)C(=O)c3ccco3)cc2c1	0.9	15	-3.3*	0.9	5
N#C/C(=C\c1ccc(-c2ccccc2)o1)C(=O)Nn1cnnc1	0.1	99*	0.5	0	92*
CCc1cc(OCCCSc2nc(C)cc(=O)[nH]2)ccc1Cl	0.3	9	2.2	0.9	70*
CCc1nnc(NC(=O)c2cc3ccccc3oc2=O)s1	1.2	-18	0.054	1.2	-17
C=CCNC(=O)c1ccccc1NC(=O)c1ccc(Cl)c(S(=O)(=O)Nc2cc(C)ccc2C)c1	0.9	-2	0.18	1	6
Cc1cccc(OCCC(=O)Nc2ccc(S(=O)(=O)N3CCCC3)cc2)c1	0.7	67*	-2.2	0.3	33
CCCCCCNC(=O)Nc1ccccc1	0	56*	-0.71	0.4	96*
CC(C)(C)C(=O)Nc1ccccc1C(=O)N1CCCC1	·	·	0.36	·	·
CCCCOC(=O)c1cc(=O)[nH]c(=O)[nH]1	·	·	-3	·	·
COc1ccc(C2(C)NC(=O)N(CC(=O)NCCC3=CCCCC3)C2=O)cc1OC (stereo unspecified)	1	2	0.022	1	1
COC(=O)c1nn(C23CC4CC(CC(C4)C2)C3)c2c1C(=O)N(c1ccc(Br)cc1)C2=O	0.8	22	-1.1	0.8	20
CCOC(=O)c1nn(-c2ccccc2)c(C#N)c1NC(=O)c1nn(CC)cc1Br	0.8	72*	-1.1	0.3	25
CCOC(=O)c1sc(N(Cc2ccccc2)C(=O)CSc2ncn[nH]2)nc1C	1	79*	-1.7	0.2	5
